Assay outcomes as filed in PubChem BioAssay.
Shown is part of a subset that was picked to be rich in hits.
NS1 function inh – influenza NS1 inhibition; Potency, µM (top dose mostly 46.1 µM), without a hit: top-dose activity, positive = more growth; hit rate 0.4% among 270,000; AID 2326; calls by dose curve; note: actives are rising curves; nearly all actives have a fitted effect of over 50% in size
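In this qHTS, NS1 from influenza A is expressed in budding yeast, where it slows growth. Cells are switched from glucose to 2% galactose medium (pH 6.0, -URA), treated with compound, and growth recovery is read at OD600.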
Cruzain inh Det – cruzain (T. cruzi) inhibition with detergent. purified cruzain, Z-FR-AMC fluorescence, 0.01% Triton. hit rate 0.43% among 200,000. AID 1478. P25779. Potency, µM, for the others: max response, negative = inhibition, actives largely listed as inhibitors;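 note: plate controls were neutral wells for no effect and buffer without enzyme for full effect; nearly all actives have a fitted effect of over 40% in size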
Target sequence (P25779 123-467 limits assumed): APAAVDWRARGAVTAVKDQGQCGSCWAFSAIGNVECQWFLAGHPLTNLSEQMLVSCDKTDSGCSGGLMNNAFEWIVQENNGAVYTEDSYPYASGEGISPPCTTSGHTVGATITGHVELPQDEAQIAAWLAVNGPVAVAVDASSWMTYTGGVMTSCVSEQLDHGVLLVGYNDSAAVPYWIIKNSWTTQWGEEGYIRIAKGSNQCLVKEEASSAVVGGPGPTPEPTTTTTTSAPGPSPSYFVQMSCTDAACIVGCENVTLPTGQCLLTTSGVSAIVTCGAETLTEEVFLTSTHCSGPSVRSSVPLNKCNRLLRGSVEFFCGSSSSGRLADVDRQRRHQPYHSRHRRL
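Sodium acetate buffer (100 mM, pH 5.5) containing 5 mM DTT and 0.01% Triton X-100 hosted 1.5 nM cruzain and test compound for 15 min at room temperature. Cleavage of 2 uM Z-FR-AMC was then tracked by fluorescence.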
Cruzain noTriton – cruzain (T. cruzi) inhibition without detergent; purified cruzain, Z-FR-AMC fluorescence, no detergent; P25779; Potency, µM, inactives show max response, negative = inhibition, hits mostly inhibitors; hit rate 2.3% among 200,000;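 note: plate controls were enzyme without inhibitor for no effect and buffer without enzyme for full effect; nearly all actives have a fitted effect of over 40% in size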
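Purified cruzain at 1.5 nM, pre-incubated 15 min with compound at room temperature in 100 mM sodium acetate pH 5.5, 5 mM DTT, 0.00005% Triton X-100. Reaction started with 2 uM Z-FR-AMC; AMC fluorescence increase over 60 s gives rate.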
An asterisk follows results filed as active; ? = inconclusive; nt = no result given. Unless noted, calls come from the whole dose curve; as a rule, active = well fitted curve in the direction sought with a large enough effect; inconclusive = small, poorly fitted or top-dose-only effect, or another doubt; inactive = no such curve, though single readings can be large; an effect the other way counts as inactive or inconclusive. Potency is the fitted concentration of half-maximal effect.

SMILES | NS1 function inh | Cruzain inh Det | Cruzain noTriton
O=S(=O)(c1ccc(F)cc1)n1ccc(-c2cccc(OCc3c(F)cccc3Cl)c2)n1 | ? | 10.4% | -11.6%
O=C(Nc1nc(-c2ccccc2)cs1)C1COc2ccccc2O1 (stereo unspecified) | -9.1% | -2.9% | 25.1µM*
COc1ccc(S(=O)(=O)N2CCN(Cc3ccc(Cl)cc3)CC2)cc1 | -20.4% | -6.7% | -2.6%
COc1ccc(NC(=O)c2ccc3ccccc3n2)cc1S(=O)(=O)Nc1ccccc1Cl | 19.5% | -2.0% | 12.6µM*
CCOC(=O)CSc1nc2sc(C)c(C)c2c(=O)n1N | -0.1% | -1.5% | -9.2%
COC(=O)c1ccc(C(=O)OC)c(NC(=S)N2CCCCC2C)c1 (stereo unspecified) | -3.5% | -0.2% | 0.4%
COc1cccc(-n2c(SCc3cccc(C)c3)nc3c([nH]c4ccccc43)c2=O)c1 | nt | -1.5% | 15.8µM*
CC(C)(C)OC(=O)N1CCC(c2c(C(=O)NCC3CCN(C4CCCC4)C3)cnn2-c2cccc(Cl)c2)CC1 (stereo unspecified) | 13.7% | nt | nt
COc1ccc(OC)c(-c2c3c([nH]c(=S)c2C#N)CCCC3)c1 | 11.0% | nt | nt
CCOc1ccc(NC(=O)c2c(Nc3ccccc3C)sc(C(=O)c3ccc(Cl)cc3)c2N)cc1 | nt | -6.7% | -26.8%
CC(C)C(c1nnnn1C1CCCCC1)N1CCc2ccccc21 (stereo unspecified) | 7.9% | -1.2% | 12.8%
O=C(COc1ccccc1-c1ccccc1)N/N=C/c1ccncc1 | -30.7% | nt | nt
Nc1ccc(Oc2ccc3nc(-c4ccccc4)c(-c4ccc([N+](=O)[O-])cc4)nc3c2)cc1 | -11.2% | 6.3% | 15.8µM*
CCOC(=O)c1ccccc1NC(=O)CCc1nc(-c2ccc(C)cc2)no1 | nt | -5.3% | 5.0%
O=C(Nc1ccc(Cl)cc1)Nc1nc(-c2sccc2Br)cs1 | 8.7% | 5.9% | 10µM*
Cc1csc(NC(=O)c2ccc(Br)s2)n1 | -29.2% | nt | nt
CN(C)c1ccc(NC(=O)CSc2nc3ccccc3c(=O)n2CC2CCCO2)cc1 (stereo unspecified) | -4.6% | nt | nt
Cc1cccc(-n2c(N)cc(=O)nc2SCC(=O)Nc2nnc(C)s2)c1 | 6.1% | ? | 25.1µM*
COC(=O)C1=C(C)Nc2sc(C(N)=O)c(N)c2C1c1ccncc1 (stereo unspecified) | 19.1% | -3.8% | -12.1%
COc1ccc(N(CC(=O)NCc2ccccc2)C(=O)CCC(=O)Nc2cc(C)ccn2)c(OC)c1 | -35.4% | nt | nt
Nc1c(C(=O)c2ccccc2)oc2ccc([N+](=O)[O-])cc12 | -3.7% | nt | nt
COc1cc(NC(=O)N2CCc3c(sc4c3CCCC4)C2c2ccccc2)cc(OC)c1OC (stereo unspecified) | nt | -3.1% | ?
Cc1cc(C)c(S(=O)(=O)/N=C2\C=CC(=O)C(Cl)=C2)c(C)c1 | 15.1% | ? | ?
Cc1ccc(-c2cc(C(=O)N3CCN(c4ncccn4)CC3)c3cc(Br)ccc3n2)o1 | 9.5% | nt | nt
O=C(CSc1ccccc1)N1CCc2c([nH]c3ccccc23)C1c1ccc(Cl)cc1 (stereo unspecified) | nt | 2.3% | 12.6µM*
SMILES | NS1 function inh | Cruzain inh Det | Cruzain noTriton
C/C(CCN1CCc2nc(-c3ccccc3)c(-c3ccccc3)cc2C1)=N\O[C@@H](C)c1cc(-c2c(C)cc(C)cc2C)no1 | ? | -1.7% | 20µM*
C/C(=N\Nc1cccc2ccccc12)c1c(O)n(Cc2ccccc2)c(=O)[nH]c1=O | 22.0% | -4.8% | 10µM*
Cc1ccc(Cn2c(C(=O)O)c(CNCCc3cccs3)c3ccc(C)cc32)cc1 | nt | -2.2% | 8.7%
O=C(Nc1ccc(F)cc1)Nc1cc(OCC(F)(F)F)cc(OCC(F)(F)F)c1 | 1.0% | -7.6% | -3.1%
Cc1nc(NC(=O)c2ccccc2)sc1-c1csc(Nc2ccc(F)cc2)n1 | ? | -2.8% | 15.8µM*
Cc1ccc2nc3c(cc(C(=O)NCc4cccnc4)c(=N)n3C(C)C)c(=O)n2c1 | 3.9% | 31.6µM* | ?
Cc1cc(C)c(CN2C(=O)c3ccccc3S(=O)(=O)c3ccc(C(=O)OCC4CCCO4)cc32)c(C)c1 (stereo unspecified) | nt | -2.0% | 12.6µM*
O=C(CN1CCN(Cc2ccccc2F)C1=O)NCc1ccccc1 | nt | 3.9% | 3.4%
CC(=O)Nc1ccc(-c2c(C)cc3oc(=O)cc(-c4ccccc4)c3c2C)cc1 | nt | -1.0% | -22.2%
CCN(CC)c1ccc(/C=C2\CCC(/C=C(\C#N)C(=O)Nc3ccccc3F)=C2N2CCOCC2)cc1 | -0.7% | -1.7% | ?
COc1cccc(C2=NS(=O)(=O)N(C)C(C(=O)Nc3ccccc3SC)=C2)c1 | nt | -1.2% | 12.6µM*
COc1cccc(NC(=O)c2ccc(N3C(=O)C4CC=C(C)CC4C3=O)cc2)c1 (stereo unspecified) | -2.3% | nt | nt
Cc1cc2nc3c(nc2cc1C)C1(C(=O)O)CCC3(C)C1(C)C (stereo unspecified) | -15.9% | -0.2% | 7.2%
